{"source": "PubChem BioAssay (NCATS)", "note": "Records with an inconclusive call do not appear. A call without a number means that no potency is given here. Active and inactive are the calls of the source. Calls come from the whole dose curve; as a rule, active = well fitted inhibition curve with a large enough effect; inconclusive = small, poorly fitted or top-dose-only effect; inactive = no such curve, though single readings can be large or run the other way. Potency is the fitted concentration of half-maximal effect.", "data": [{"experiment": "P-glycoprotein substrates identified in KB-3-1 adenocarcinoma cell line, qHTS therapeutic library screen (AID 1346986); note: nearly all actives have a fitted effect of over 60% in size;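 note: potency is for cytotoxicity meaning loss of cell viability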", "conditions": "KB-3-1 parental cells viability, CellTiter-Glo, 72 h; series mostly up to 44.5 µM", "outline": "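Using luminescence to quantify ATP, parental and P-gp-overexpressing KB cells were compared after 72 h compound titration. KB-8-5-11 was also run with the P-gp inhibitor tariquidar.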", "values": [{"smiles": "COc1ccc2[nH]c(=O)c3c(c2c1)OC(C)(C)C=C3", "Potency": "inactive"}, {"smiles": "C=C1C(=O)O[C@@H]2C[C@]3(C)[C@@H](CCC(C)O)[C@@H]3C[C@H]12", "note": "(some centres undefined)", "Potency": "inactive"}, {"smiles": "CO[C@@H]1[C@H](O)CCC2(CO2)[C@H]1[C@@]1(C)O[C@@H]1CC=C(C)C", "note": "(some centres undefined)", "Potency": "inactive"}, {"smiles": "C[C@@H]1O[C@@H](O[C@H]2[C@@H]3C=CO[C@@H](O[C@@H]4O[C@H](CO)[C@@H](O)[C@H](O)[C@H]4O)[C@@H]3[C@@]3(CO)O[C@@H]23)[C@H](O)[C@H](OC(=O)/C=C/c2ccccc2)[C@H]1O", "Potency": "inactive"}, {"smiles": "Cc1nc(NC(=O)N2CCCC2C(N)=O)sc1-c1ccnc(C(C)(C)C(F)(F)F)c1", "note": "(centres undefined)", "Potency": "23.1 µM (active)"}, {"smiles": "Nc1nc(OCc2cc(Br)cs2)c2[nH]cnc2n1", "Potency": "inactive"}, {"smiles": "CCOc1ccc(-n2c(C(C)N(Cc3cccnc3)C(=O)Cc3ccc(F)c(C(F)(F)F)c3)nc3ncccc3c2=O)cc1", "note": "(centres undefined)", "Potency": "inactive"}, {"smiles": "C=C(COC(=O)C(O)C(O)CN)C12OC1C1(C)C(=CC2=O)C(O)C(O)CC1C", "note": "(centres undefined)", "Potency": "inactive"}, {"smiles": "C=C1C(=O)OC2CC3(C)C(O)C(=O)C=C(C)C3CC12", "note": "(centres undefined)", "Potency": "inactive"}, {"smiles": "COc1ccc(-c2ccc3c(N4CCOCC4C)nc(N4CCOCC4C)nc3n2)cc1CO", "note": "(centres undefined)", "Potency": "0.0731 µM (active)"}, {"smiles": "NC(=O)c1cccc2[nH]c(-c3ccc(C4CCCN4)cc3F)nc12", "note": "(centres undefined)", "Potency": "inactive"}, {"smiles": "C=C1CC[C@@H]2[C@](C)(CO)[C@H](O)CC[C@@]2(C)[C@@H]1CC(O)C1=CCOC1=O", "note": "(some centres undefined)", "Potency": "inactive"}, {"smiles": "COc1cc(OC)c2c(=O)[nH]c(-c3cc(C)c(OCCO)c(C)c3)nc2c1", "Potency": "inactive"}, {"smiles": "C=C1CC[C@@H](O)[C@]2(C)CC[C@H]3C(=C)C(=O)O[C@@H]3[C@@H]12", "Potency": "inactive"}]}]}
